Test system: Lefty1
Experiment: Lefty1 binders on small-molecule microarrays, primary screen, biochemical, small-molecule microarray, 635/667 nm fluorescence (AID 1139)
Conditions: small-molecule microarray binding, fluorescence 635/667; higher = more signal

Row | Structure (SMILES) | composite z-score
1 | CCCNC(=O)[C@@]1(Sc2ccc(C)cc2)CC(=O)N(Cc2cc(C(F)(F)F)cc(C(F)(F)F)c2)[C@@H]1c1ccc(CO)cc1 | -0.675
2 | C=C(CCCC)/C(=C/C[C@@H](OC(C)=O)c1cccc(OCCO)c1)c1cc(C(=O)OC)ccc1OC | 1.08
3 | Cc1cccc([C@H]2C[C@H]3C(Br)=C[C@@]2(CO)C(=O)[C@]32CO2)c1 | 0.433
4 | CCCCN1CC=CC23O[C@@H]4/C=C\CCCOC(=O)C4[C@H]2C(=O)N(CCCCCCO)[C@@H]3C1=O (stereo partly drawn) | -0.331
5 | C=CCNC(=O)[C@@H]1[C@H]2C(=O)O[C@H](c3ccccc3)[C@H](c3ccccc3)N2[C@H](c2ccc(OCCO)cc2)[C@@]12C(=O)N(C(=O)OCCOC)c1ccccc12 | 0.581
6 | COc1ccc(C(=O)Nc2ccc(CN3C(=O)[C@]4(O[C@H](CC(=O)N(CCO)Cc5ccccc5)[C@@H]([Si](C)(C)c5ccc(OC)cc5)[C@@H]4C)c4ccccc43)cc2)cc1 | 1.32
7 | COC(=O)Cn1c(C(=O)N(C)C)cc2c1C[C@H]1CN(C(=O)c3ccccc3)[C@@](Cc3ccccc3)(C(=O)OC)[C@@H]21 | -0.0528
8 | CO[C@H]1O[C@H](CO)[C@@H](OC(=O)Nc2cccc(F)c2)[C@H](OC(=O)Nc2ccc3c(c2)OCO3)[C@@H]1OC(=O)Nc1ccc2c(c1)OCO2 | 0.278
9 | COC(=O)[C@@]1(Cc2ccc(F)cc2)[C@H]2c3cc(C(=O)N(C)C)n(Cc4cccc5ccccc45)c3C[C@H]2CN1C(=O)c1ccccc1 | -0.446
10 | CCOC(=O)C[C@H]1[C@H](OC(=O)Cc2ccc3c(c2)OCO3)[C@@H](NC(=O)CC(C)C)c2cc(OCCCO)ccc2N1C(=O)c1ccc2ccccc2n1 | 0.424
11 | O=C1O[C@H](c2ccccc2)[C@H](c2ccccc2)N2[C@H]1[C@@H](C(=O)N1CCN(c3ncccn3)CC1)[C@]1(C(=O)Nc3ccc(C#CC4(O)CCCCCC4)cc31)[C@H]2c1ccc(O)cc1 | 0.58
12 | COC(=O)C[C@H]1O[C@]2(C(=O)N(C)c3ccccc32)[C@@H](C)[C@@H]1[Si](C)(C)c1ccccc1 | 0.966

Test system: wheat germ agglutinin (Triticum aestivum), Alexa647-labelled
Experiment: wheat germ agglutinin binders on compound microarrays, profiling panel, artefact control for SMM control-protein annotation, biochemical, small-molecule microarray, 635/667 nm fluorescence (AID 1140);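 further: score merges 667 nm feature emission with signal to noise over triplicate slides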
Conditions: WGA-A647 binding, 635 nm fluorescence, higher = more signal

Row | Structure (SMILES) | composite z-score
13 | CCCC[C@@H](O)C1=C(C)Cn2c(=O)n(-c3ccccc3)c(=O)n2[C@H]1CO | 0.502
14 | CCOC(=O)C[C@H]1[C@H](OC(=O)c2cc3ccccc3oc2=O)[C@@H](NC(=O)Cc2ccc(OC)cc2)c2cc(OCCCO)ccc2N1C(=O)Cc1ccc(OC)cc1 | 0.348
15 | COC(=O)C1=CC(CCCO)=CC(c2ccc(CN3CCCC3)cc2)N(C)C=C1C(=O)OC (stereo not drawn) | 1.01
16 | CCOC(=O)C[C@H]1[C@H](OC(=O)c2ccc(-c3ccccc3)cc2)[C@@H](NC(=O)c2ccc(-c3ccccc3)cc2)c2cc(OCCCO)ccc2N1C(=O)c1ccccc1 | 0.792
17 | COc1ccc(C(=O)Nc2cccc(CN3C(=O)[C@]4(O[C@H](CC(=O)N(CCO)Cc5ccccc5)[C@@H]([Si](C)(C)c5ccc(OC)cc5)[C@@H]4C)c4ccccc43)c2)cc1 | 0.596
18 | O=C(N1CCOCC1)[C@]1(CCS(=O)(=O)c2ccccc2)N=C(c2ccc(OCCCO)cc2)O[C@@H]1c1ccccc1 | 1.29
19 | CC(C)c1ccc(NN2C(C(O)c3ccccc3)C=CC3C(=O)N(c4ccccc4)C(=O)C32)cc1 (stereo not drawn) | 1.13
20 | COc1ccc([Si](C)(C)[C@H]2[C@H](CC(=O)N3CCC[C@H]3CO)O[C@@]3(C(=O)N(C)c4c(Br)cc(C)cc43)[C@@H]2C)cc1 | 1.59
21 | COCCCNC(=O)[C@]1(Cc2ccccc2N=[N+]=[N-])N=C(c2ccc(OCCCO)cc2)O[C@@H]1c1ccccc1 | 1.3
22 | [N-]=[N+]=NCc1ccccc1[C@H]1OC(c2ccc(OCCCO)cc2)=N[C@@]1(Cc1ccccc1N=[N+]=[N-])C(N)=O | 1.21
23 | C=CC[C@]1(C(=O)NCC(O)CO)N=C(c2ccc(OCCCO)cc2)O[C@H]1c1ccccc1CN=[N+]=[N-] (stereo partly drawn) | 0.502
24 | C[C@]1(C(=O)NC2CC2)c2ccccc2C(=O)N(Cc2cc(F)cc(C(F)(F)F)c2)[C@H]1c1ccc(CO)cc1 | -0.692
25 | CC(C)N1CC=CC23O[C@@H]4/C=C\CCCOC(=O)C4[C@H]2C(=O)N(C(C)CO)[C@@H]3C1=O (stereo partly drawn) | 0.33
26 | CCOC(=O)C[C@H]1[C@H](OC(=O)c2ccccc2-c2ccccc2)[C@@H](NC(=O)CC(C)C)c2cc(OCCCO)ccc2N1C(=O)c1ccccc1 | -0.0988
27 | CN(C)CCCCNC(=O)[C@H]1C[C@H]2C(=O)N[C@@H](CCCCN(C)C)C(=O)N2[C@H]1c1ccc(O)cc1 | 0.0466
28 | CC(CO)N1C(=O)[C@@H]2[C@H]3C(=O)OCC=C[C@H]3OC23C=CCN(c2ccc4ccccc4c2)C(=O)[C@@H]13 (stereo partly drawn) | -0.515
29 | CC(C)N1C(=O)[C@@]2(Cc3ccccc31)c1ccccc1C(=O)N(Cc1ccccc1)[C@H]2c1ccc(CO)cc1 | -0.622
30 | CCOC(=O)C1=CC[C@@H](c2ccccc2)N(S(=O)(=O)c2ccc(C)cc2)[C@@H]1C#N | 0.72

Row | Structure (SMILES) | composite z-score
31 | COc1ccc([Si](C)(C)[C@@H]2[C@@H](CC(=O)N(CCO)Cc3ccccc3)O[C@]3(C(=O)N(Cc4cccc(I)c4)c4ccccc43)[C@H]2C)cc1 | 0.618
32 | CO[C@H]1O[C@H](CO)[C@@H](OC(=O)CCc2ccccc2)[C@@H]2OC(=O)[C@@H](Cc3ccc4ccccc4c3)C/C=C/C[C@H](Cc3ccc4ccccc4c3)C(=O)O[C@@H]12 | -0.228
33 | O=C1O[C@H](c2ccccc2)[C@H](c2ccccc2)N2[C@H]1[C@@H](C(=O)O)[C@]1(C(=O)Nc3ccccc31)[C@H]2c1ccc(OCCO)cc1 | 0.677
34 | O=C1c2ccccc2[C@@]2(Cc3ccccc3N(CC(F)(F)F)C2=O)[C@H](c2ccc(CO)cc2)N1Cc1ccccc1 | 0.0111
35 | COCCCNC(=O)[C@@]1(Cc2ccccc2I)c2ccccc2C(=O)N(C2CCCCC2)[C@H]1c1ccc(CO)cc1 | 0.772
36 | COCCOC(=O)N1C(=O)[C@@]2(c3cc(C#CC4(O)CCCCCC4)ccc31)[C@H](C(N)=O)[C@H]1C(=O)O[C@H](c3ccccc3)[C@H](c3ccccc3)N1[C@@H]2c1ccc(OCCO)cc1 | 1.11
37 | CCCNC(=O)[C@@]1(Sc2ccc(C)cc2)CC(=O)N(Cc2cc(C(F)(F)F)cc(C(F)(F)F)c2)[C@@H]1c1ccc(CO)cc1 | -0.037
38 | C=C(CCCC)/C(=C/C[C@@H](OC(C)=O)c1cccc(OCCO)c1)c1cc(C(=O)OC)ccc1OC | 0.617
39 | Cc1cccc([C@H]2C[C@H]3C(Br)=C[C@@]2(CO)C(=O)[C@]32CO2)c1 | -0.549
40 | CCCCN1CC=CC23O[C@@H]4/C=C\CCCOC(=O)C4[C@H]2C(=O)N(CCCCCCO)[C@@H]3C1=O (stereo partly drawn) | -0.13
41 | C=CCNC(=O)[C@@H]1[C@H]2C(=O)O[C@H](c3ccccc3)[C@H](c3ccccc3)N2[C@H](c2ccc(OCCO)cc2)[C@@]12C(=O)N(C(=O)OCCOC)c1ccccc12 | 0.539
42 | COc1ccc(C(=O)Nc2ccc(CN3C(=O)[C@]4(O[C@H](CC(=O)N(CCO)Cc5ccccc5)[C@@H]([Si](C)(C)c5ccc(OC)cc5)[C@@H]4C)c4ccccc43)cc2)cc1 | 0.162
43 | COC(=O)Cn1c(C(=O)N(C)C)cc2c1C[C@H]1CN(C(=O)c3ccccc3)[C@@](Cc3ccccc3)(C(=O)OC)[C@@H]21 | 0.533
44 | CO[C@H]1O[C@H](CO)[C@@H](OC(=O)Nc2cccc(F)c2)[C@H](OC(=O)Nc2ccc3c(c2)OCO3)[C@@H]1OC(=O)Nc1ccc2c(c1)OCO2 | 0.654
45 | COC(=O)[C@@]1(Cc2ccc(F)cc2)[C@H]2c3cc(C(=O)N(C)C)n(Cc4cccc5ccccc45)c3C[C@H]2CN1C(=O)c1ccccc1 | 0.115
46 | CCOC(=O)C[C@H]1[C@H](OC(=O)Cc2ccc3c(c2)OCO3)[C@@H](NC(=O)CC(C)C)c2cc(OCCCO)ccc2N1C(=O)c1ccc2ccccc2n1 | 0.249
47 | O=C1O[C@H](c2ccccc2)[C@H](c2ccccc2)N2[C@H]1[C@@H](C(=O)N1CCN(c3ncccn3)CC1)[C@]1(C(=O)Nc3ccc(C#CC4(O)CCCCCC4)cc31)[C@H]2c1ccc(O)cc1 | 1.06
48 | COC(=O)C[C@H]1O[C@]2(C(=O)N(C)c3ccccc32)[C@@H](C)[C@@H]1[Si](C)(C)c1ccccc1 | 0.219
